These results are taken from PubChem BioAssay (NCATS).

Assay [1] addresses Atrial natriuretic peptide receptor 1 (Homo sapiens) (UniProt P16066). In words: Natriuretic polypeptide receptor (hNpr1) antagonism - Pilot screen (AID 1347049; calls by dose curve;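 note: agonist-evoked cGMP luminescence read 20 min after hNppA addition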). In a few lines:
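HEK293 cells expressing hNpr1 and GloSensor cGMP luciferase, 1500/well, loaded with 2% GloSensor reagent 2 h, compound 30 min at room temperature; luminescence read before and 20 min after 0.1 nM hNppA stimulation.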

Assay [2] concerns the target Atrial natriuretic peptide receptor 2 (Homo sapiens) (UniProt P20594). In words: Natriuretic polypeptide receptor (hNpr2) antagonism - Pilot subtype selectivity assay (AID 1347050; calls by dose curve). In a few lines: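 HEK293 cells expressing hNpr2 and a GloSensor cGMP luciferase sensor, 1500/well, preloaded 2 h with 2% GloSensor reagent, compound 30 min, then 1 nM hNppC for 20 min. Antagonism from luminescence after versus baseline pre-read; LOPAC in 1:5 titrations.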

Assay [3] concerns the target T1, Tyrosine-protein phosphatase non-receptor type substrate 1 (Homo sapiens) + Leukocyte surface antigen CD47 (Homo sapiens) (UniProt P78324+Q08722). In words: CD47-SIRPalpha protein protein interaction - LANCE assay qHTS validation (AID 1347057; active = well fitted curve in the direction sought with a large enough effect in the signal ratio, with a control signal flat, not every such curve was filed as active; the % refers to the signal ratio). An outline of the steps:
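First, His-tagged CD47 and Eu-labelled anti-His antibody met the compound for 30 min; next, site-specifically biotinylated SIRPalpha was added for 30 min; finally streptavidin-APC was added before reading the TR-FRET ratio.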

In assay [4] the target is T1, Tyrosine-protein phosphatase non-receptor type substrate 1 (Homo sapiens) + Leukocyte surface antigen CD47 (Homo sapiens). In words: CD47-SIRPalpha protein protein interaction - HTRF assay qHTS validation (AID 1347058; active = well fitted curve in the direction sought with a large enough effect in the signal ratio, not every such curve was filed as active; the % refers to the signal ratio;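 note: recombinant soluble extracellular CD47 with His tag and biotinylated SIRPalpha domains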). An outline of the steps:
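TR-FRET read (Ch1/Ch2 ratio) of soluble extracellular CD47 and Avi-biotinylated SIRPalpha domains in PBS pH 7.4 with 0.05% IGEPAL; 7-point compound titration. Sequential 30 min room-temperature steps; non-biotinylated SIRPalpha as control inhibitor.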
Background: Time-resolved FRET reads energy transfer from a long-lived donor to a nearby acceptor.

In assay [5] the target is Parathyroid hormone/parathyroid hormone-related peptide receptor (Homo sapiens) (UniProt Q03431). In words: qHTS for PTHR1 Agonists: Optimization Screen against the NCGC LOPAC library (AID 1347079).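 Note: GloSensor cAMP luminescence in HEK-293 GP2 cells expressing human PTHR1 with IBMX.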 An outline of the steps:
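Compounds were tested across a qHTS titration. PTHR1-expressing GP2 cells report cAMP rises via GloSensor luminescence after 1 hr compound exposure at 37C with IBMX present.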
In general terms: qHTS replaces the single test concentration by a dilution series.

The nature of assay [6]: qHTS for Inhibitors of the Functional Ribonucleoprotein Complex (vRNP) of Lassa (LASV) Arenavirus: LASV Primary Screen - GLuc reporter signal (AID 1347082; calls by dose curve; tested in HEK293 reporter line; note: nearly all actives have a fitted effect of over 60% in size).
The nature of assay [7]: qHTS for Inhibitors of the Functional Ribonucleoprotein Complex (vRNP) of Lassa (LASV) Arenavirus: Viability assay - alamar blue signal for LASV Primary Screen (AID 1347083; calls by dose curve; tested in HEK293 reporter line; note: nearly all actives have a fitted effect of over 80% in size).
A short description of assay [8]: qHTS for Inhibitors of the Functional Ribonucleoprotein Complex (vRNP) of Lymphocytic Choriomeningitis Arenaviruses (LCMV): Viability assay - alamar blue signal for LCMV Primary Screen (AID 1347085; calls by dose curve; tested in HEK293 reporter line; note: nearly all actives have a fitted effect of over 80% in size).
Assay [9] in a line: NS1 protein of Zika virus - qHTS assay to identify small molecule inhibitors in human HEK 293 cells (AID 1347053). Note: nearly all actives have a fitted effect of over 55% in size. In a few lines:
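HEK 293 cells, seeded 20 h at 37 C, were pretreated with compound 1 h, then infected with ZIKV MR766 (MOI = 0.5) for 24 h. NS1 was read by TR-FRET with two anti-NS1 antibodies, normalized to uninfected and infected wells.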

A short description of assay [10]: P-glycoprotein substrates identified in KB-8-5-11 adenocarcinoma cell line, qHTS therapeutic library screen (AID 1346987). Note: nearly all actives have a fitted effect of over 65% in size. Note: potency is the fitted concentration of half-maximal effect. An outline of the steps:
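KB-8-5-11: colchicine-selected sub-line of KB-3-1 over-expressing P-gp; assay medium lacked colchicine. 72 h drug exposure at 37 degree C, CellTiter-Glo.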

Assay [11] in a line: P-glycoprotein substrates identified in KB-3-1 adenocarcinoma cell line, qHTS therapeutic library screen (AID 1346986). Note: nearly all actives have a fitted effect of over 60% in size. Conditions: KB-3-1 parental cells viability, CellTiter-Glo, 72 h; at 44.5 µM (top of the series) unless noted. In a few lines:
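Compounds were tested in dose-response against KB-3-1 and KB-8-5-11 cells at 37 degree C for 72 h, and viability was measured by luminescence. AC50 values came from curve fitting with class-based activity calls.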

Assay [12] is described as follows: qHTS assay to identify small molecule inhibitors of chordoma cells - UCH-2 (AID 1259356).

Records with an inconclusive call do not appear. The source made the active and inactive calls. Unless noted, calls come from the whole dose curve; as a rule, active = well fitted curve in the direction sought with a large enough effect; inconclusive = small, poorly fitted or top-dose-only effect, or another doubt; inactive = no such curve, though single readings can be large; an effect the other way counts as inactive or inconclusive.

T1 sequence (P78324 whole entry, looked up): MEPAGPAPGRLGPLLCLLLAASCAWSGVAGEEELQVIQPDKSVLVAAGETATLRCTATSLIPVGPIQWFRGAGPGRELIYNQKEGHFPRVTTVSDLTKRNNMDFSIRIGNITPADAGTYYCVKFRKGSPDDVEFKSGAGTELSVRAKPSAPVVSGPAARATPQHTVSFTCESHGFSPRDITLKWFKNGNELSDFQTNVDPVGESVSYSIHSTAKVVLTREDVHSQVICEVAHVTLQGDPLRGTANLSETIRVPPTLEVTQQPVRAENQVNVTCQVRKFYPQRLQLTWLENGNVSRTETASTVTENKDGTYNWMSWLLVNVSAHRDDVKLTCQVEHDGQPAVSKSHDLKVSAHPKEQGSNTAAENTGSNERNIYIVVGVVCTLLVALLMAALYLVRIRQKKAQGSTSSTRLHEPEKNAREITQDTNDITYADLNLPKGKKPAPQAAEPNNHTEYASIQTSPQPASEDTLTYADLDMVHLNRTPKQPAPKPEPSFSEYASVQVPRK
T1 sequence (Q08722 whole entry, looked up): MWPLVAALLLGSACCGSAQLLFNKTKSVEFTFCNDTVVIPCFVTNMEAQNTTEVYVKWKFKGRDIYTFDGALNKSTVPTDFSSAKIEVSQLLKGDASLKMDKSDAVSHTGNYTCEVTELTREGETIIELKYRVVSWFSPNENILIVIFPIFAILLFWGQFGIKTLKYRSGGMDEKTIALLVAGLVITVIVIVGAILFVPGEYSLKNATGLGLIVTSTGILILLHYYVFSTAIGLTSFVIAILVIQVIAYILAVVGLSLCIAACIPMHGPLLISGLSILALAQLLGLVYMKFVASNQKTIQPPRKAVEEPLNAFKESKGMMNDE
Sequence of Atrial natriuretic peptide receptor 1 (Homo sapiens) (P16066 whole entry, looked up): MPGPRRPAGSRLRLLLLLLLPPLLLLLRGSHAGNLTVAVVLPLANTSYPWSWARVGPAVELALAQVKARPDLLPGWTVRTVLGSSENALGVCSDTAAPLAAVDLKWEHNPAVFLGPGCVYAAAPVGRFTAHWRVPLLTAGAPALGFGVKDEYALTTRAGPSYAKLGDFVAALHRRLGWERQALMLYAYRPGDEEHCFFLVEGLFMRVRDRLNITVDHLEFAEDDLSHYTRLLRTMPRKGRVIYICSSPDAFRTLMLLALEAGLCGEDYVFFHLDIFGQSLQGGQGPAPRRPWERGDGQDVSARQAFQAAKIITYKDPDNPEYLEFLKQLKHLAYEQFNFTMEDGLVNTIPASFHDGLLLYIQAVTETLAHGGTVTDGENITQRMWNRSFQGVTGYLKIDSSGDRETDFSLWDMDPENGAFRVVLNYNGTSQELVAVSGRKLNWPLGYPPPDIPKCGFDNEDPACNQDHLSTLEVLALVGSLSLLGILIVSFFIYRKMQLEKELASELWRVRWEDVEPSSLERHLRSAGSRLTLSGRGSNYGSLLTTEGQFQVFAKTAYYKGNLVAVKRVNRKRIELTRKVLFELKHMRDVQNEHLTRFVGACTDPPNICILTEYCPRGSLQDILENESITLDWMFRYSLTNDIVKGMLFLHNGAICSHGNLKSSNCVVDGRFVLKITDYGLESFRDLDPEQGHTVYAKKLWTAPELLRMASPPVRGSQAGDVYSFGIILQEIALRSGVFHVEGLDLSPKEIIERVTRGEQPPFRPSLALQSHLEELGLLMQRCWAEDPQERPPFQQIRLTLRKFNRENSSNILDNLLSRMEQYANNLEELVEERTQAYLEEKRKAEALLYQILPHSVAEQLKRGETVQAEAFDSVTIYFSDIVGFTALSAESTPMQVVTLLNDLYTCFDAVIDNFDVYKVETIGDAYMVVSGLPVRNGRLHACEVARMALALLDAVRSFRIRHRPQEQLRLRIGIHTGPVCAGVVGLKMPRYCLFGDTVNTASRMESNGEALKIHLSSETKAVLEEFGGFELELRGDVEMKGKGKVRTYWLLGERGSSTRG
Sequence of Atrial natriuretic peptide receptor 2 (Homo sapiens) (P20594 whole entry, looked up): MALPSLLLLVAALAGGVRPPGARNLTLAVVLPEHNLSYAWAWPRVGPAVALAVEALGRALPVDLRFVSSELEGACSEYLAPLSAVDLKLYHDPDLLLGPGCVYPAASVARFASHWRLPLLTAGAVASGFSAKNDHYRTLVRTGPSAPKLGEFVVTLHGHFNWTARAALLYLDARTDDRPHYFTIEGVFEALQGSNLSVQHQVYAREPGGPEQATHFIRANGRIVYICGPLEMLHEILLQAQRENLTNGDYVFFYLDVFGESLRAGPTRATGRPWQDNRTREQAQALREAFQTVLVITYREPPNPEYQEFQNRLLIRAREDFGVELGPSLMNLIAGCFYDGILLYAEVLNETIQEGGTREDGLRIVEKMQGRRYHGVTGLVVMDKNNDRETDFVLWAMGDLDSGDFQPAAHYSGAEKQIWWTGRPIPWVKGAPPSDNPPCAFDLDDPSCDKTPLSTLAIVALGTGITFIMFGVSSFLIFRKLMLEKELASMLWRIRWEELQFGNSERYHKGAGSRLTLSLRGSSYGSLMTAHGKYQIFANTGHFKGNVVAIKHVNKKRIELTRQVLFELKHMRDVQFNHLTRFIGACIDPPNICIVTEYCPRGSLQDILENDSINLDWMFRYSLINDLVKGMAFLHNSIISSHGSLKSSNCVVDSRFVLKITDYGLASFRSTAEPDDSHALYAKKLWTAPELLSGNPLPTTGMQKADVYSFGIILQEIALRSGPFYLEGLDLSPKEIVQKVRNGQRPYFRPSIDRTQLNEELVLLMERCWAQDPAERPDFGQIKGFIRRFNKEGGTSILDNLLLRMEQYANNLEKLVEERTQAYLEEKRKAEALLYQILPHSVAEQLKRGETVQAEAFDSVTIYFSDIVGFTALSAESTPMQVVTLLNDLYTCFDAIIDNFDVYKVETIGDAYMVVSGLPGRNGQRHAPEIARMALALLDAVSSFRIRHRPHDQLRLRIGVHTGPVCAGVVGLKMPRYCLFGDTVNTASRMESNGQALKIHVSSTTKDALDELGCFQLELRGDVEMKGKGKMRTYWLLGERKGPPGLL
Sequence of Parathyroid hormone/parathyroid hormone-related peptide receptor (Homo sapiens) (Q03431 whole entry, looked up): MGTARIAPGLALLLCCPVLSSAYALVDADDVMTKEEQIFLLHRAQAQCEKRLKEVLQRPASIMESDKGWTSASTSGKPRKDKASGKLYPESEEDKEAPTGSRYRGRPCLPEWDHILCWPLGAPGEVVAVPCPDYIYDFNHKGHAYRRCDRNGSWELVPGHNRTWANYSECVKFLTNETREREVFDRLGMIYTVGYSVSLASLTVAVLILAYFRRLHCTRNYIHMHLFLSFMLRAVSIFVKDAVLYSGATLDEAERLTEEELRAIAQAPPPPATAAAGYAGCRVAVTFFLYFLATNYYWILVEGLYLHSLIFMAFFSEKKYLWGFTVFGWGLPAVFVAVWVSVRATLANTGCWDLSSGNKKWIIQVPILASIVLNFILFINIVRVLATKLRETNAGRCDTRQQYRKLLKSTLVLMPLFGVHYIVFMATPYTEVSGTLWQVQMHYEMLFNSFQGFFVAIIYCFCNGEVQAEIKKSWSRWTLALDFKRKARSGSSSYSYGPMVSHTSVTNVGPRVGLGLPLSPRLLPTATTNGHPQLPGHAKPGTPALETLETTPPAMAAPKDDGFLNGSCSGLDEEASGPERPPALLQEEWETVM

For `O=C(CCCN1CCC2(CC1)C(=O)NCN2c1ccccc1)c1ccc(F)cc1`, the result in assay [1], in assay [2], in assay [3], in [4] and in assay [5] was inactive. The Potency result in assay [6], in assay [7] and in assay [8] was “inactive” throughout.

For the compound `CC(Cc1ccccc1)NCCn1cnc2c1c(=O)n(C)c(=O)n2C` (configuration not stated), the outcome in assay [9] was inactive. The Potency entry in [6], in assay [7] and in assay [8] was “inactive” each time.

As to `C[C@H](N)C(=O)c1ccccc1`, the Potency entry in [10], in assay [6], in [7] and in [8] was “inactive” each time.

As for `COC(=O)C(Cl)C(=O)OC`, the Potency entry in assay [10], in assay [6], in [7] and in assay [8] was “inactive” throughout. Further, the result in assay [9] was inactive.

Turning to `C[C@]12CCC(=O)C=C1CC[C@@H]1[C@@H]2CC[C@@]2(C)[C@H]1CC[C@]2(C)O`, in assay [9], the outcome was inactive. Moreover, the Potency entry in [6], in [7] and in assay [8] was “inactive” each time.

For `CNCC(=O)c1ccc(O)c(O)c1`, the Potency result in assay [10], in [6], in assay [7] and in assay [8] was “inactive” in each case.

As for `COc1cccc2c1C(=O)c1c(O)c3c(c(O)c1C2=O)C[C@@](O)(C(=O)CO)CC3OC1CC(N2CCOC(OC)C2)C(O)C(C)O1` (some centres not stated), the compound was called inactive in assay [9].

As to `COc1cc(CC(C)N)cc(OC)c1OC` (configuration not stated), the Potency result in assay [10], in assay [6], in assay [7] and in assay [8] was “inactive” throughout. For the same compound, in assay [9], the result was inactive.

As for `c1ccc(CN2CCNCC2)cc1`, the Potency entry in assay [10], in [6], in assay [7] and in [8] was “inactive” in each case.

With `C=CCC1([C@H](C)CCC)C(=O)NC(=O)NC1=O`, the Potency result in [10], in assay [6], in [7] and in assay [8] was “inactive” throughout. The result in [9] was inactive.

Consider `Nc1ccccc1`, for which the Potency result in assay [10], in [6], in assay [7] and in [8] was “inactive” throughout.

Turning to `O=C(O)/C=C\C(=O)O`, the Potency result in assay [10], in [6], in assay [7] and in assay [8] was “inactive” throughout.

As to `C[N+]1(CCF)[C@@H]2CC[C@H]1CC(OC(=O)C(O)(c1ccccc1)c1ccccc1)C2` (some centres not stated), the Potency entry in assay [10], in assay [6], in assay [7] and in [8] was “inactive” in each case. Moreover, in [9], the result was inactive.

For `C[C@]12CCC(=O)C=C1CC[C@@H]1[C@H]3CC[C@](C)(O)[C@@]3(C)CC[C@@H]12`, the Potency in assay [10] was 31.6 µM (active). Moreover, the Potency result in assay [6] and in [7] was “inactive” in each case.

For the compound `CCN[C@@H](C)Cc1cccc(C(F)(F)F)c1`, the Potency result in [10], in assay [6], in assay [7] and in assay [8] was “inactive” throughout. In [9], the result was inactive.

As for `COc1cc(OC)c(OC)cc1C=O`, the Potency entry in assay [10], in [6], in assay [7] and in assay [8] was “inactive” each time. For the same compound, the compound was classed as inactive in [9].

For `CN1CC[C@]23c4c5ccc(O)c4O[C@H]2[C@@H](O)CC[C@H]3[C@H]1C5`, the Potency entry in assay [10], in assay [6], in assay [7] and in assay [8] was “inactive” throughout. Also, in assay [9], the compound was called inactive.

With `CC(C)[C@H]1C(=O)N2CCC[C@H]2[C@]2(O)O[C@](NC(=O)[C@@H]3C[C@@H]4c5cccc6[nH]cc(c56)C[C@H]4N(C)C3)(C(C)C)C(=O)N12`, the Potency entry in [10] is “inactive”.

`CN(C)CCc1c[nH]c2cccc(OP(=O)(O)O)c12`: in [9], the outcome was inactive. The Potency entry in [6], in [7] and in assay [8] was “inactive” in each case.

In the case of `CC1(C)C(C=C(Cl)Cl)C1C(=O)OC(C#N)c1cccc(Oc2ccccc2)c1` (configuration not stated), the Potency entry in assay [10], in assay [6], in assay [7] and in assay [8] was “inactive” each time. Further, the call in assay [9] was inactive.

Consider `COc1cccc(C(=O)CCN[C@@H](C)[C@H](O)c2ccccc2)c1`, for which the Potency result in [10], in assay [6], in [7] and in assay [8] was “inactive” throughout. In addition, in assay [9], the call was inactive.

Consider `CCCOC(=O)c1cncn1C(C)c1ccccc1` (configuration not stated), for which the call in assay [9] was inactive. Also, the Potency entry in assay [6], in assay [7] and in assay [8] was “inactive” each time.

Turning to `COc1cc(CCN)cc(OC)c1OC`, the Potency entry in assay [10], in [6], in [7] and in assay [8] was “inactive” throughout. For the same compound, the result in assay [9] was inactive.

As for `CCN(CCO)CCn1c(Cc2ccccc2)nc2c1c(=O)n(C)c(=O)n2C`, the compound was classed as inactive in assay [9]. For the same compound, the Potency result in assay [6], in [7] and in [8] was “inactive” throughout.

In the case of `CCN[C@@H](C)Cc1ccccc1`, the Potency entry in [10], in assay [6], in [7] and in [8] was “inactive” throughout.

For `COc1cccc([C@@]2(O)CCCC[C@@H]2CN(C)C)c1`, the Potency result in [10], in assay [6], in [7] and in assay [8] was “inactive” in each case.

Turning to `CCN(CC)CCc1c[nH]c2ccccc12`, the Potency result in assay [10], in [6], in [7] and in assay [8] was “inactive” each time.

Regarding `CCN[C@H](C)Cc1cccc(C(F)(F)F)c1`, the Potency result in assay [10], in [6], in assay [7] and in assay [8] was “inactive” throughout.

With `COP(=S)(OC)Oc1cc(Cl)c(Cl)cc1Cl`, the Potency entry in assay [10], in assay [6], in [7] and in [8] was “inactive” throughout.

Turning to `CN[C@@H](C)Cc1ccccc1`, the Potency entry in assay [10], in assay [6], in assay [7] and in assay [8] was “inactive” in each case.

As to `CN1CC[C@]23c4c5ccc(O)c4O[C@H]2[C@@H](O)C=C[C@H]3[C@H]1C5`, the Potency result in [10], in assay [6], in assay [7] and in [8] was “inactive” in each case.

For the compound `Nc1ccn(C[C@@H](CO)OCP(=O)(O)O)c(=O)n1`, the outcome in [11] is “inactive [at 17.4 µM]”. Moreover, the Potency result in [10], in assay [6], in [7] and in assay [8] was “inactive” each time.

Regarding `[N-]=[N+]=CC(=O)OC[C@H](N)C(=O)O`, the outcome in [12] was inactive. Further, the Potency entry in [10], in assay [6], in assay [7] and in assay [8] was “inactive” in each case.

As for `O=C(O)c1ccc(=O)[nH]c1`, the call in [9] was inactive. Besides, the Potency result in assay [6], in assay [7] and in assay [8] was “inactive” each time.

As to `COc1ccc2c3c1O[C@H]1[C@H](O)CC[C@H]4[C@@H](C2)N(C)CC[C@@]341`, the Potency result in [10], in [6], in [7] and in assay [8] was “inactive” in each case. The compound was classed as inactive in assay [9].

With `C[C@@H]1CC2=CC(=O)CC[C@@H]2[C@H]2CC[C@@]3(C)[C@@H](CC[C@]3(C)O)[C@@H]21`, in [9], the result was inactive. For the same compound, the Potency entry in assay [6], in assay [7] and in [8] was “inactive” each time.

As to `O=C1CN(/N=C/c2ccc([N+](=O)[O-])o2)C(=O)N1`, the Potency result in assay [6] and in assay [7] was “inactive” in each case.

Consider `CCN(CC)C(=O)[C@@H]1C=C2c3cccc4[nH]cc(c34)C[C@H]2N(C)C1`, for which the compound was called inactive in assay [9]. The Potency entry in assay [6] and in [8] was “inactive” each time.

`C=CC[C@@H]1C=C(C)C[C@H](C)C[C@H](OC)[C@H]2O[C@@](O)(C(=O)C(=O)N3CCCC[C@H]3C(=O)O[C@H](C(C)=C[C@@H]3CC[C@H](O)[C@H](OC)C3)[C@@H](C)[C@@H](O)CC1=O)[C@@H](C)C[C@@H]2OC`: in assay [6], the Potency result is “inactive”.

As for `O=C(O)Cc1ccc(-c2ccccc2)cc1`, the Potency result in assay [6] and in assay [7] was “inactive” throughout.
